About 1,100 (1.7%) of roughly 63,000 compounds were called active.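 The calls were made as follows: active = compounds whose percent cytotoxicity in the single-dose primary screen, scaled between solvent and toxic-drug controls, exceeds 50; inactive = the rest.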 The list comes from a sample in which actives are over-represented; it also holds similar structures and randomly drawn compounds. Measured potencies and affinities stand elsewhere.
Assay: cytotoxicity in KRAS-transformed pancreatic duct cells, primary screen, cell-based, fluorescence, HTS (AID 431);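 also: 0% = DMSO solvent wells and 100% = doxorubicin-treated wells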
Conditions: HPDE-C7K KRASV12 cells, Alamar Blue viability, 48 h; at 10 µM; hits give high values

Structure (SMILES)	cytotoxicity
CCOc1ccccc1OCC(=O)Nc1ccc(S(=O)(=O)N(C)C)cc1	3.1% (inactive)
Cc1c(-c2ccccc2)nc(N)c(C#N)c1-c1ccco1	-7.4% (inactive)
CCOC(=O)C1=C(SCC(=O)Nc2ccccc2)NC(=O)C(C#N)C12CCCCC2 (stereo not drawn)	5.3% (inactive)
N#Cc1ccsc1NC(=O)CSc1ncn[nH]1	-18.4% (inactive)
COc1ccc(CCNC(=O)c2c(O)c3cccc4c3n(c2=O)CC4)cc1OC	3.1% (inactive)
Cc1ccc(Nc2nc(N3CCOCC3)c3ccccc3n2)cc1	28.7% (inactive)
COc1ccc(C(NC(C)=O)c2ccc3cccnc3c2O)c(OC)c1 (stereo not drawn)	-6.2% (inactive)
O=C(NCCCN1CCN(c2ccccc2F)CC1)Nc1ccc(F)cc1	-10.3% (inactive)
COc1ccc(C2=[N+]([O-])C(C)(C)N(O)C2(C)C)cc1	-22% (inactive)
c1cc(CNc2ccc3c(c2)OCO3)ccn1	-0.7% (inactive)
Cc1sc2ncnc(NCc3ccco3)c2c1C	0.5% (inactive)
COc1cccc(-c2cnc(NCc3cc(Cl)ccc3O)n2C)c1	-7.2% (inactive)
CC1(C)CC(=O)C(C=Nc2ccc3[nH]ncc3c2)=C(O)C1	14.8% (inactive)
COc1cccc(C=Nc2cc(C)on2)c1O	7.3% (inactive)
Cc1ccc(-c2nnc3ccc(SCC(=O)N4CCCCC4)nn23)cc1	-7% (inactive)
COc1ccc(NC(=O)C2CCN(S(=O)(=O)c3ccc(C)cc3)CC2)cc1OC	-26.5% (inactive)
Cc1ccc(-c2cc(-c3cccc(F)c3)n[nH]2)c(O)c1	10.8% (inactive)
O=C(CSC1=Nc2ccccc2C2=NC(CC(=O)NCc3ccco3)C(=O)N12)NCC1CCCO1 (stereo not drawn)	-7.9% (inactive)
CCn1c2ccccc2c2cc(C3C(C#N)=C(N)OC4=C3C(=O)CC(C)(C)C4)ccc21 (stereo not drawn)	-10.7% (inactive)
COc1cccc(-n2ccnc2SCC(=O)Nc2nccs2)c1	-7.9% (inactive)
O=C(Nc1ccccc1Cl)c1c(F)c(F)c(F)c(F)c1F	0.3% (inactive)
Cc1c(NC(=O)NC(=O)c2ccc(F)cc2)c(=O)n(-c2ccccc2)n1C	-11.2% (inactive)
CCC1S/C(=C(\C#N)C(=O)NCc2ccco2)N(c2ccc(F)cc2)C1=O (stereo not drawn)	-16.6% (inactive)
COc1cc(NC(=O)c2ccccc2)c(OC)cc1NC(C)=O	-2.1% (inactive)
CCN1CCN(c2ncc(C(=O)Nc3cc(Cl)ccc3OC)c3ccccc23)CC1	75.3% (active)

Structure (SMILES)	cytotoxicity
COc1cc(C2C(C#N)=C(N)Oc3cc(N)ccc32)cc(OC)c1OC (stereo not drawn)	54.9% (active)
COc1ccccc1N1CCN(CCC(=O)Nc2ccc3c(c2)OCO3)CC1	7.5% (inactive)
CCC(c1nnnn1Cc1ccco1)N(CCc1ccccc1)Cc1cc2cc(C)ccc2[nH]c1=O (stereo not drawn)	36% (inactive)
O=C(Nc1nc(-c2nc3ccccc3s2)cs1)c1ccco1	1.4% (inactive)
CCC(C)n1ncn(-c2ccc(N3CCN(c4ccc(OCC5COC(Cn6cncn6)(c6ccc(Cl)cc6Cl)O5)cc4)CC3)cc2)c1=O (stereo not drawn)	68.7% (active)
CCOC(=O)CSC1=C(C#N)C(=O)NC2(CCCCC2)S1	13.8% (inactive)
c1ccc(-c2ccc(-c3ccccn3)nn2)nc1	7.3% (inactive)
COc1ccc(-c2[nH]c(-c3ccc(F)cc3)nc2SCC(=O)NCc2ccco2)cc1OC	6.3% (inactive)
Cc1ccc(C(=O)CSC2=C(C#N)C(c3ccco3)C3=C(CC(C)(C)CC3=O)N2)cc1 (stereo not drawn)	18.2% (inactive)
CSc1nc(-c2ccco2)cc(-c2ccccc2)c1C#N	45% (inactive)
Cc1[nH]c2ccc(-c3nnc(SCC(=O)N4CCCc5ccccc54)o3)cc2c1C	2.9% (inactive)
COC(=O)c1ccccc1NC(=O)NCC1CCCO1 (stereo not drawn)	8.4% (inactive)
COc1ccc(C2C(C(=O)Nc3ccccc3OC)=C(C)Nc3ncnn32)cc1 (stereo not drawn)	-6.4% (inactive)
COc1ccccc1C(=O)Nc1ccc(S(=O)(=O)Nc2cc(C)on2)cc1	3.1% (inactive)
COc1ccc(NC(=O)c2ccc(Cl)c(S(=O)(=O)N3CCc4ccccc4C3)c2)cn1	80% (active)
COc1ccc(S(=O)(=O)n2nc(-c3cc(OC)c(OC)c(OC)c3)cc2N)cc1OC	5.2% (inactive)
CC1CCCN(S(=O)(=O)c2ccc(C(=O)Nc3nnc(-c4ccccc4Cl)o3)cc2)C1 (stereo not drawn)	63.8% (active)
CC(c1ccco1)N(C(=O)C12CC3CC(CC(C3)C1)C2)c1ccccn1 (stereo not drawn)	-19.3% (inactive)
CCCc1nc(NC2CCCCC2)c(C#N)c2c1COC(C)(C)C2	-33.6% (inactive)
COc1ccc(O)c(-c2cc(-c3cccs3)[nH]n2)c1	34.1% (inactive)
Cc1ccc(NC(=O)CSc2nnc(COc3ccc(C#N)cc3)n2-c2ccccc2)cc1C	-3.3% (inactive)
COC(=O)c1ccc(NS(=O)(=O)c2ccc(OC)cc2)cc1	-10.3% (inactive)
FC(F)(F)c1ccc(N2CCN(c3ncnc4c3nnn4Cc3ccccc3)CC2)nc1	55.5% (active)
Nc1nnnn1/N=C/C=C/c1ccccc1	-19.8% (inactive)
O=C(CSc1nnnn1-c1ccc2c(c1)OCCO2)c1cccc2c1OCCO2	10.2% (inactive)

Structure (SMILES)	cytotoxicity
CC(=O)C1=C(C)NC(SCC(=O)c2ccccc2)=C(C#N)C1CC(C)C (stereo not drawn)	3.7% (inactive)
CCN(CC)C(=O)Oc1ccc2c(=O)c(-c3ccc(OC)cc3)c(C)oc2c1	4.7% (inactive)
O=C(CCN1Cc2ccccc2C1)c1ccc2c(c1)OCCO2	-11.8% (inactive)
COC(=O)Nc1ccc(Oc2ccccc2)cc1	-4.1% (inactive)
CCOc1ccccc1Oc1coc2cc(O)ccc2c1=O	-11.5% (inactive)
S=c1[nH]c2ncccc2o1	21.2% (inactive)
O=C(Nc1c(C(=O)NCc2ccco2)cnn1-c1ccccc1)c1cccc(F)c1	7.2% (inactive)
Cc1nn2c(N3CCOCC3)c3c(nc2c1-c1ccccc1)CCCC3	8.5% (inactive)
O=C(COn1nnc2ccc(C(F)(F)F)cc21)Nc1nnc(-c2ccccc2)o1	59.2% (active)
Cc1cc(C)c(S(=O)(=O)Nc2ccc(O)cc2)cc1C	13% (inactive)
COc1ccccc1-n1cnc2cc(NC(C)=O)ccc21	-14.9% (inactive)
CCOc1ccc2nc(NCCO)[nH]c2c1	4.8% (inactive)
CNc1nc(C)c(C(=O)OCc2ccccc2)s1	-0.8% (inactive)
CCCn1c(SCC(=O)Nc2sc(C)c(C)c2C(=O)OCC)nc2c1c(=O)n(C)c(=O)n2C	0.3% (inactive)
O=C(O)C1C2CCC(C2)C1C(=O)NCCCn1ccnc1 (stereo not drawn)	-7.9% (inactive)
Oc1cccc2ccc(Nc3ccccn3)nc12	124% (active)
COc1ccc(CCNC(=O)CCn2c(=O)oc3ccccc32)cc1	-9.7% (inactive)
N#C/C(=C(\O)c1ccco1)c1ccccn1	-1.4% (inactive)
COc1ccc(-c2noc(COc3ccc(C)c(C)c3)n2)cc1OC	4.5% (inactive)
CCOC(=O)C1CCN(c2nc3ccccc3nc2C(C#N)C(=O)OC(C)C)CC1 (stereo not drawn)	62.8% (active)
CC(=O)Nc1nc(C)c(Oc2ccccc2)c(=O)[nH]1	6.8% (inactive)
CCc1ccc(-c2cn(-c3nc(C)cc(C)n3)c(=N)o2)cc1	54.8% (active)
COc1ccc(CN(CCCN2CCOCC2)C(=O)Nc2ccccc2)cc1OC	13.2% (inactive)
COc1cc(S(=O)(=O)N2CCN3CCCC3C2)ccc1-n1cnnn1 (stereo not drawn)	6.5% (inactive)
COc1cc(/C=C/C2=NC(=O)C(C)(C)O2)ccc1O	32.6% (inactive)

Structure (SMILES)	cytotoxicity
COc1ccc(C2CC(=O)c3c(C)nc(N4CCN(Cc5ccccc5)CC4)nc3C2)cc1OC (stereo not drawn)	39.3% (inactive)
COC(=O)c1ccccc1NS(=O)(=O)c1ccc(O)c(C(=O)O)c1	19.7% (inactive)
CC(c1ccccc1)n1cc(C(=O)NCc2ccccn2)nn1 (stereo not drawn)	-7.5% (inactive)
Nc1c(C(=O)NC2CCCC2)c2nc3ccccc3nc2n1/N=C/c1cccnc1	66.8% (active)
Cc1ccc(S(=O)(=O)C(C#N)c2nc3ccccc3nc2N2CC(C)OC(C)C2)cc1C (stereo not drawn)	76.5% (active)
COc1ccc(N=c2oc3cc(O)ccc3cc2C(=O)NCC2CCCO2)c(OC)c1 (stereo not drawn)	53.8% (active)
CN(C)CCCNc1ncnc2c1cnn2-c1ccccc1	0.7% (inactive)
CCN(Cc1ccccc1)S(=O)(=O)c1ccc(C(=O)Nc2nnc(-c3ccccc3OC)o2)cc1	37.9% (inactive)
Cc1ccc(-n2ncc(C(=O)N3CCc4ccccc4C3)c2NC(=O)c2ccco2)cc1C	80.3% (active)
O=C(OC(C(=O)NCC1CCCO1)c1ccc(F)cc1)c1ccco1 (stereo not drawn)	-12.4% (inactive)
O=C(Nc1ccc2c(c1)OCO2)Nc1ccc(Br)cn1	21.3% (inactive)
COc1cccc(C2C=C(c3ccc(Br)s3)Nc3ncnn32)c1OC (stereo not drawn)	-7.6% (inactive)
O=C(Nc1ccc(S(=O)(=O)N2CCCCCC2)cc1)c1ccc(Br)o1	55.5% (active)
CCOc1ccc(NC(=O)CCS(=O)(=O)c2ccc3c(c2)CCCN3C(C)=O)cc1	-19.8% (inactive)
C=CCn1cnc2c(c1=O)c1nc3ccccc3nc1n2/N=C/c1cccc(OC)c1	55.1% (active)
CCc1ccc(OCC(=O)N(C)C)c(Br)c1	7% (inactive)
Cc1ccccc1Cn1cc(NC(=O)c2noc3c2CC(C(C)(C)C)CC3)cn1 (stereo not drawn)	-6.5% (inactive)
CC(=O)O[C@H]1C(=O)[C@]2(C)[C@H]([C@H](OC(=O)c3ccccc3)[C@]3(O)C[C@H](OC(=O)[C@H](O)[C@@H](NC(=O)c4ccccc4)c4ccccc4)C(C)=C1C3(C)C)[C@]1(OC(C)=O)CO[C@@H]1C[C@@H]2O	67.2% (active)
Cc1cc(C)n2nc(-c3cccnc3)nc2n1	2.1% (inactive)
CCC(C)Nc1nc(-c2cccc(OC)c2O)nc2ccccc12 (stereo not drawn)	114% (active)
CCOC(=O)C1=C(N)n2c(s/c(=C\c3ccco3)c2=O)=C(C(=O)OC(C)C)C1c1ccco1 (stereo not drawn)	0.1% (inactive)
O=c1[nH]c2ccccc2n1CCCN1CCN(C(c2ccccc2)c2ccccc2)CC1	31.4% (inactive)
O=C(CN1C(=O)COc2ccccc21)N(Cc1cccnc1)Cc1cccc(F)c1	-1.8% (inactive)

— PubChem BioAssay AID431 (Sanford-Burnham Center for Chemical Genomics, 2006)
